Source: PubChem BioAssay (NCI)
Compounds without any hit were thinned out: in the full panel of roughly 79,000, 15% have a hit. Values without a mark were called inactive. Calls of active or inactive are those of the source. Rule as the data show it: active = growth inhibition above about 70%; inactive = the rest.

Key:
[1] = NCI Yeast Anticancer Drug Screen. Data for the rad50 strain (AID 155);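 also: 0% = growth of vehicle-only cultures of the same strain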; conditions: S. cerevisiae rad50 strain growth inhibition, active compounds read high
Outline: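 Growth of the mutant yeast was measured after compound exposure and referenced to vehicle-treated cultures.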

[2] = NCI Yeast Anticancer Drug Screen. Data for the mec2-1 strain (AID 157); conditions: S. cerevisiae mec2-1 strain, active compounds read high
Outline: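 mec2-1 yeast strain, carrying an alteration in DNA damage repair or cell cycle control, was exposed to compounds; growth inhibition was measured relative to vehicle-treated controls.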

[3] = NCI Yeast Anticancer Drug Screen. Data for the sgs1 mgt1 strain (AID 161);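 also: 0% = growth of cultures given vehicle only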; conditions: S. cerevisiae sgs1 mgt1 strain, active compounds read high
Outline: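 Yeast cells carrying a defined DNA-repair defect were exposed to test compounds. Growth inhibition was measured relative to vehicle-treated controls.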

[4] = NCI Yeast Anticancer Drug Screen. Data for the cln2 rad14 strain (AID 165);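 also: 0% = growth equal to vehicle treated cultures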; conditions: S. cerevisiae cln2 rad14 strain, active compounds read high
Outline: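 Yeast carrying cln2 and rad14 alterations (cell cycle control and DNA damage repair) were exposed to compounds. Growth inhibition was measured against vehicle-treated controls.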

[5] = NCI Yeast Anticancer Drug Screen. Data for the bub3 strain (AID 167); conditions: S. cerevisiae bub3 mutant strain, active compounds read high
Outline: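 Whole-cell yeast assay. The mutant strain was incubated with compounds, and growth inhibition was determined by comparison with vehicle-treated cells.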

[6] = NCI Yeast Anticancer Drug Screen. Data for the mlh1 rad18 strain (AID 175); conditions: S. cerevisiae mlh1 rad18 strain growth inhibition, active compounds read high
Outline: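 Growth inhibition of the yeast strain was measured after compound exposure and expressed relative to vehicle-treated controls. The strain carries defined defects in DNA damage repair.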

[7] = at 5.0 µM (retest, dose inferred, filed as 0.5)
[8] = at 50.0 µM (retest, dose inferred, filed as 5.0)

| Compound | growth inhibition [1, 7] | growth inhibition [1, 8] | growth inhibition ([1]; at 50.0 µM) | growth inhibition [2, 7] | growth inhibition [2, 8] | growth inhibition ([2]; at 50.0 µM) | growth inhibition [3, 7] | growth inhibition [3, 8] | growth inhibition ([3]; at 50.0 µM) | growth inhibition [4, 7] | growth inhibition [4, 8] | growth inhibition ([4]; at 50.0 µM) | growth inhibition [5, 7] | growth inhibition [5, 8] | growth inhibition ([5]; at 50.0 µM) | growth inhibition [6, 7] | growth inhibition [6, 8] | growth inhibition ([6]; at 50.0 µM) |
| --- | --- | --- | --- | --- | --- | --- | --- | --- | --- | --- | --- | --- | --- | --- | --- | --- | --- | --- |
| C[n+]1c(/C=C/c2ccc(N3CCCC3)cc2)sc2ccccc21 | 76% (active) | 98% (active) | 98.6% (active) | 37% | 99% (active) | 99.2% (active) | 95% (active) | 99% (active) | 98.5% (active) | 60% | 98% (active) | 98.8% (active) | 46% | 98% (active) | 98.2% (active) | 85% (active) | 98% (active) | 98.8% (active) |
| O=C(O)CCCCCCCCCCOc1ccc(Cl)cc1Cl | -3% | -8% | 98% (active) | -2% | -2% | 99.1% (active) | 0% | -3% | 94.3% (active) | 1% | -8% | 5.5% | -1% | 2% | 99.3% (active) | 0% | -1% | 98.2% (active) |
| CC(C)(C)C(=O)OCC(=O)c1ccc(-c2ccccc2)cc1 | -2% | -6% | 11% | -6% | -6% | -0.25% | -2% | -4% | 13.7% | -9% | -13% | -4.6% | 73% (active) | 86% (active) | 65% | -4% | -8% | 3.75% |
| CCN(CC)c1ccc2nc3ccc(N(CC)CC)cc3[n+](-c3ccccc3)c2c1 | 97% (active) | 98% (active) | 92.1% (active) | 100% (active) | 99% (active) | 93.7% (active) | 92% (active) | 99% (active) | 98.7% (active) | 79% (active) | 98% (active) | 97.5% (active) | 98% (active) | 98% (active) | 98.7% (active) | 99% (active) | 99% (active) | 98.7% (active) |
| Cc1c2cnccc2c(C)c2c1c1ccccc1n2Cc1ccccc1 | 3% | 98% (active) | 89% (active) | -2% | 75% (active) | 25.5% | -2% | 94% (active) | 48.8% | -1% | 91% (active) | 28.4% | -3% | 93% (active) | 59.5% | -8% | 97% (active) | 62.7% |
| C=C(C)COc1ccccc1C(OCC)OCC | 1% | 21% | 49.9% | 7% | 19% | 14.9% | 3% | 28% | 29.1% | -1% | 27% | 13.7% | 0% | 20% | 31.6% | 0% | 39% | 78.5% (active) |
| CCOC(=O)/C(C#N)=C\c1ccc(N(CCC(=O)O)CCC(=O)O)c(I)c1 | 1% | 77% (active) | -6.7% | -4% | 77% (active) | 33.5% | 3% | 37% | -5.3% | -7% | 77% (active) | 53.8% | 35% | 93% (active) | -13.1% | 10% | 77% (active) | -6.35% |
| Nc1nc(Cc2ccccc2)nc(Cc2ccccc2)c1-c1ccccc1 | 25% | 97% (active) | 96.4% (active) | -2% | 98% (active) | 96.5% (active) | 6% | 98% (active) | 96.8% (active) | 4% | 95% (active) | 94.1% (active) | 15% | 98% (active) | 96% (active) | 4% | 97% (active) | 95.6% (active) |
| CC(=O)OC[C@@]1(C)[C@@H]2CC[C@]3(C)[C@H](C(=O)C=C4[C@@H]5CC(C)(C)CC[C@]5(C(=O)O)CC[C@]43C)[C@@]2(C)CC[C@@H]1OC(C)=O | 23% | 84% (active) | 43.1% | 23% | 88% (active) | 94.2% (active) | 28% | 88% (active) | 92.8% (active) | 39% | 93% (active) | 95.7% (active) | 9% | 91% (active) | 92.7% (active) | 29% | 88% (active) | 95.6% (active) |
| CC(NC(=O)C(NC(=O)C(NC(=O)C(F)(F)F)C(C)C)C(C)C)C(=O)Oc1c(Cl)c(Cl)c(Cl)c(Cl)c1Cl (configuration not stated) | 5% | 70% (active) | 59% | 6% | 62% | 86.7% (active) | 21% | 80% (active) | 82.9% (active) | 10% | 68% | 77.7% (active) | -20% | 65% | 85.6% (active) | 28% | 83% (active) | 78.7% (active) |
| O=C(NNc1ccccc1)C(O)C(O)C(O)C(O)C(O)C(O)C(O)CO (configuration not stated) | 17% | 87% (active) | 69.1% | 10% | 78% (active) | 39.4% | 10% | 82% (active) | 88.1% (active) | 3% | 82% (active) | 95.9% (active) | 1% | 94% (active) | 88.3% (active) | 45% | 96% (active) | 92.8% (active) |
| CC(=O)Nc1ccc(-c2nnc(SCC(=O)Nc3ccc(Cl)cc3Cl)o2)cc1 | 1% | 30% | 89.4% (active) | -4% | 10% | 97.4% (active) | 2% | 8% | 94.9% (active) | 8% | 29% | 86.4% (active) | -3% | 22% | 97.7% (active) | 7% | 28% | 94.7% (active) |
| c1csc(-c2nnc(C34CC5CC(CC(C5)C3)C4)o2)c1 | -31% | 93% (active) | 61.5% | -12% | 95% (active) | 55.3% | -24% | 97% (active) | 83.3% (active) | -2% | 76% (active) | 7.3% | -10% | 98% (active) | 86.3% (active) | -12% | 98% (active) | 65.3% |
| CCC(C1SC(=S)NC1=O)C1SC(=S)NC1=O (configuration not stated) | 3% | 13% | 99.3% (active) | -1% | 29% | 99.6% (active) | 10% | 41% | 99.4% (active) | -9% | -2% | 82.9% (active) | -4% | 6% | 99.5% (active) | -1% | 35% | 99% (active) |
| CCCNC(=S)N/N=C(/C)c1nccc2ccccc12 | 9% | 86% (active) | 38.1% | 4% | 98% (active) | 20.4% | 7% | 88% (active) | 70% (active) | -8% | 7% | 17.9% | 0% | 78% (active) | 14.8% | 3% | 93% (active) | 29.4% |
| Cn1ncc2c(NCc3ccc(Cl)cc3)nc(Cl)nc21 | 7% | 97% (active) | 98.2% (active) | -1% | 98% (active) | 96.5% (active) | 8% | 97% (active) | 98% (active) | 2% | 95% (active) | 99.2% (active) | 2% | 97% (active) | 98.9% (active) | 0% | 97% (active) | 98.5% (active) |
| N#CC1Sc2ccccc2N1C(=O)c1ccccc1 (configuration not stated) | -2% | 3% | 96.6% (active) | -15% | -6% | 91% (active) | -2% | -19% | 93% (active) | -12% | -19% | 78% (active) | -10% | 4% | 84.2% (active) | -12% | -5% | 98% (active) |
| CCOC(=O)C[n+]1c(C)sc2ccccc21 | -4% | 23% | 78.4% (active) | -3% | 28% | 40.1% | 0% | 54% | 37.6% | -7% | 18% | 17.6% | -6% | 15% | 39.6% | -3% | 43% | 19.2% |
| OC(CC(O)(C(F)(F)Cl)C(F)(F)Cl)c1ccccc1 (configuration not stated) | 31% | 66% | 88.1% (active) | 10% | 62% | 90.7% (active) | 42% | 72% (active) | 92.1% (active) | 35% | 58% | 85.8% (active) | 37% | 69% | 88.6% (active) | 26% | 59% | 89.3% (active) |
